This is part of a sample that, as a whole, favours compounds with a hit. Of some 83,000 tested, about 20% had one in any assay.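 Treatment: one concentration, 48 hours, 96-well format. Scoring: percent growth, with anything below 10 considered active.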 Values without a mark were called inactive. Active and inactive are the calls of the source.

Common to all, as to assay: NCI-60 one-dose screen, 48 h (100 = growth as untreated, 0 = no growth, -100 = all killed)
What all share (details): 10 µM unless noted

The subject of assay [1] is T-47D breast.
For assay [2], the system named is BT-549 breast.
The subject of assay [3] is MDA-MB-435 melanoma.
Assay [4] concerns SW-620 colon.
Assay [5] relates to MCF7 breast.
The subject of assay [6] is HCT-116 colon.
The subject of assay [7] is HCC-2998 colon.
Assay [8] has as its system KM12 colon.

Take `O=C(CSc1nnc(-c2ccccc2)o1)Nc1ccc(C(=O)/C=C/c2ccccc2)cc1`: the growth in assay [1] is 79.4%; in assay [2], 74.5%; in assay [3], 55.5%; in assay [4], 39.4%; in assay [5] it was 7.77% (active); in assay [6], -2.15% (active). The growth in assay [7] is 46.5%; in assay [8] it was 30.2%.

`CCCC(=O)Oc1ccc(/C(=C(\C)c2ccc(OC)cc2)c2ccc(OCCN3CCCCC3)cc2)cc1`: the growth in assay [1] was 32.7%; in assay [2], 82.2%; in assay [3], 84.2%; in assay [4] it was 87.5%; in assay [5] it was 28.3%; in assay [6], 55.7%. Also, the growth in assay [7] is 91%; in assay [8] it was 75.6%.

As for `CCOC(=O)CSc1nnc(-c2cc3c([nH]c4ccccc43)c(-c3cccc(O)c3)n2)n1-c1ccc(C)cc1`, the growth in assay [1] was -5.32% (active); in assay [2], 101%; in assay [3] it was 16.4%; in assay [4] it was 67.1%; in assay [5] it was 35.3%; in assay [6], 50%. The values for the growth in assay [7] and in assay [8] were 83.7% and 76.3%, respectively.

For the compound `CC(C)NCC(O)COc1ccc(CC(N)=O)cc1` (stereo unspecified), the growth in assay [1] is 98.9%; in assay [2], 96.7%; in assay [3] it was 107%; in assay [4], 100%; in assay [5], 98.1%; in assay [6], 99.2%. Further, the growth in assay [7] and in assay [8] was 106% in each case.

For the compound `OCCOCC(F)(F)F`, the growth is 104% in assay [1]; 97.7% in assay [2]; 94.4% in assay [3]; 100% in assay [4]; 105% in assay [5]; 106% in assay [6]. Besides, the growth was 104% in assay [7] and 113% in assay [8].

In the case of `OC[C@@H](O)C(O[C@@H]1O[C@H](CO)[C@H](O)[C@H](O)[C@H]1O)[C@H](O)[C@@H](O)CO` (stereo partly specified), the growth in assay [1] was 105%; in assay [2] it was 107%; in assay [3], 95.4%; in assay [4] it was 102%; in assay [5], 106%; in assay [6], 113%. Further, the growth in assay [7] is 95.6%; in assay [8], 103%.

With `CCCOC(=O)c1ccc([N+](=O)[O-])o1`, the growth in assay [1] is 114%; in assay [2], 127%; in assay [3], 107%; in assay [4] it was 97.2%; in assay [5] it was 94.2%; in assay [6], 105%. For the same compound, the growth in assay [7] was 121%; in assay [8], 101%.

`O=C1OC(N(Cc2ccc(Cl)cc2)c2ccccc2)c2ccccc21` (stereo unspecified): the growth in assay [1] is 89.2%; in assay [2], 103%; in assay [3], 109%; in assay [4], 101%; in assay [5], 94.9%; in assay [6], 97%. Besides, the growth is 102% in assay [7] and 98.2% in assay [8].

Consider `COC(OC)C1(c2ccccc2)NC(=O)NC1=O` (stereo unspecified), for which the growth in assay [1] is 106%; in assay [2] it was 114%; in assay [3], 111%; in assay [4], 109%; in assay [5], 104%; in assay [6], 99.4%. Moreover, the growth in assay [7] is 101%; in assay [8] it was 115%.

On to `CS(=O)(=O)Nc1cccc(-c2ccc3ncnc(Nc4cncc(Cl)c4)c3c2)c1`, for which the growth was -21.9% (active) in assay [1]; 34.8% in assay [2]; 49.9% in assay [3]; 33.2% in assay [4]; 15.6% in assay [5]; 30.4% in assay [6]. In addition, the growth is 39.2% in assay [7] and 32.7% in assay [8].

In the case of `NS(=O)(=O)c1ccc(-n2nc(-c3ccc(Cl)cc3)ccc2=O)cc1`, the growth in assay [1] is 95.2%; in assay [2] it was 92.9%; in assay [3], 43.5%; in assay [4] it was 93.1%; in assay [5], 86.2%; in assay [6] it was 99.6%. Further, the growth in assay [7] is 102%; in assay [8] it was 69.7%.

`COc1cccc(-c2nc3sccn3c2-c2ccnc(NCCNC(=O)Nc3cccc(C(F)(F)F)c3)n2)c1`: the growth in assay [1] was 42.9%; in assay [2], 71.9%; in assay [3], 21.5%; in assay [4], 88.9%; in assay [5], 54.8%; in assay [6], 44.6%. Further, the growth in assay [7] was 40.8%; in assay [8], 33.5%.

`NS(=O)(=O)c1ccc(CCN2C(=O)/C(=C\c3ccc(Cl)cc3)C=C2c2ccc(Oc3ccccc3)cc2)cc1`: the growth in assay [1] is 66.7%; in assay [2], 92.2%; in assay [3], 78.8%; in assay [4], 83%; in assay [5], 39.3%; in assay [6], 65%. Besides, the values for the growth in assay [7] and in assay [8] were 89% and 62.4%, respectively.

As to `CN1CCN(Cn2nc(-c3cc(Cl)cc(Cl)c3Cl)n(/N=C/c3ccc(Cl)cc3)c2=S)CC1`, the growth in assay [1] was 94.9%; in assay [2] it was 102%; in assay [3] it was 107%; in assay [4], 110%; in assay [5] it was 95.5%; in assay [6] it was 89.4%. Besides, the growth was 103% in assay [7] and 107% in assay [8].

Regarding `COc1ccc(/C(Cl)=N/N=C(\Cl)c2cc(OC)c(OC)c(OC)c2)cc1OC(C)=O`, the growth in assay [1] is 66.2%; in assay [2], 96.1%; in assay [3] it was 99.9%; in assay [4] it was 93.7%; in assay [5] it was 93.9%; in assay [6], 90.5%. The growth was 102% in assay [7] and 98.2% in assay [8].

Turning to `COc1ccc(-c2nn(-c3ccc(NC(=O)c4ccc(Cl)c(C(F)(F)F)c4)cc3)cc2-c2ccncc2)cc1Cl`, the growth in assay [1] is 46.1%; in assay [2], 40.5%; in assay [3], 23.2%; in assay [4], 16%; in assay [5], 22.5%; in assay [6], 15.8%. Moreover, the growth in assay [7] is 9.69% (active); in assay [8] it was 14.8%.

For the compound `CC(C(C(=O)N1CCCCC1)N1CCCCC1)N1CCCCC1` (stereo unspecified), the growth in assay [1] is 107%; in assay [2], 111%; in assay [3] it was 109%; in assay [4] it was 108%; in assay [5] it was 104%; in assay [6] it was 97%. Also, the figures for the growth in assay [7] and in assay [8] were 107% and 113%, respectively.

`COc1ccccc1C(OC(C)=O)OC(C)=O`: the growth in assay [1] was 95.3%; in assay [2], 102%; in assay [3], 104%; in assay [4] it was 108%; in assay [5] it was 90.9%; in assay [6], 95.7%. Further, the growth in assay [7] and in assay [8] was 105% in each case.

On to `Nc1ncnc2c1c(-c1ccc(Oc3ccccc3)cc1)nn2C[C@H]1SSC[C@@H]1O`, for which the growth in assay [1] is -20.3% (active); in assay [2], 78.1%; in assay [3], -92.9% (active); in assay [4], 51.1%; in assay [5] it was 14.5%; in assay [6], 13%. The results for the growth in assay [7] and in assay [8] were 72.1% and 32.6%, respectively.

With `Cc1ccc(NC(=O)CN2CCOCC2)cc1Cl`, the growth in assay [1] is 88.7%; in assay [2], 77%; in assay [3] it was 100%; in assay [4], 98.5%; in assay [5], 91.8%; in assay [6], 80.5%. The figures for the growth in assay [7] and in assay [8] were 96.8% and 103%, respectively.

Turning to `COc1ccc2c(c1)nnn1c3ncccc3c(N=O)c21`, the growth in assay [1] is -0.214% (active); in assay [2], -11.7% (active); in assay [3], -5.59% (active); in assay [4] it was -80.3% (active); in assay [5] it was -58.7% (active); in assay [6], -86% (active). The growth is 12.6% in assay [7] and 5.81% (active) in assay [8].

`FC(F)(F)c1cn(CC2CNC2)c2ncnc(Cl)c12`: the growth in assay [1] was 102%; in assay [2] it was 125%; in assay [3], 109%; in assay [4] it was 104%; in assay [5] it was 103%; in assay [6], 108%. For the same compound, the values for the growth in assay [7] and in assay [8] were 99.5% and 104%, respectively.

As to `CCN(CC)CC(=O)Nc1c(C)cccc1C`, the growth was 107% in assay [1]; 97.3% in assay [2]; 104% in assay [3]; 106% in assay [4]; 97% in assay [5]; 96.1% in assay [6]. Moreover, the values for the growth in assay [7] and in assay [8] were 114% and 113%, respectively.

Regarding `c1ccc(OCC[P+](c2ccccc2)(c2ccccc2)c2ccccc2)cc1`, the growth in assay [1] is 6.07% (active); in assay [2], 19.6%; in assay [3], 4.66% (active); in assay [4], 18.3%; in assay [5], 20%; in assay [6], 15.6%. In addition, the growth in assay [7] was 5.3% (active); in assay [8] it was 14.9%.

As to `COc1cccc(-c2nc3sccn3c2-c2ccnc(NCCNC(=O)c3ccccc3)n2)c1`, the growth in assay [1] is 61.9%; in assay [2] it was 85.1%; in assay [3], 55.2%; in assay [4], 114%; in assay [5], 81.7%; in assay [6], 81.8%. Further, the growth in assay [7] was 114%; in assay [8], 87.8%.

For the compound `Nn1c(SCC(=O)Nc2cc(Cl)c(Cl)cc2Cl)nnc1-c1cc(F)c(Cl)cc1Cl`, the growth in assay [1] was 97.5%; in assay [2] it was 87.4%; in assay [3], 91.2%; in assay [4] it was 106%; in assay [5], 78.8%; in assay [6], 91.2%. In addition, the growth in assay [7] is 139%; in assay [8] it was 110%.

With `O=C(Nc1ccc(-n2ccc3c(NC(=O)c4ccccc4)ncnc32)cc1)c1ccc(Cl)c(C(F)(F)F)c1`, the growth in assay [1] is 30.4%; in assay [2], 55.1%; in assay [3], 18.2%; in assay [4] it was -3.54% (active); in assay [5] it was 12.5%; in assay [6], -32% (active). For the same compound, the values for the growth in assay [7] and in assay [8] were 48.2% and 11.1%, respectively.

On to `O=C(O)c1cccc2oc(-c3ccccc3O)nc12`, for which the growth in assay [1] was 52.2%; in assay [2], 75.5%; in assay [3], 71.3%; in assay [4] it was 47.3%; in assay [5] it was 59.1%; in assay [6], 36.8%. For the same compound, the growth in assay [7] is 44.7%; in assay [8], 46%.

As for `Cc1cc(O[C@@H]2O[C@@H](C)[C@H](O)[C@@H](O)[C@H]2O)c2c3c(c(O[C@@H]4O[C@@H](C)[C@H](O)[C@@H](O)[C@H]4O)cc2c1)C(=O)c1c(O)cccc1C3=O`, the growth is 56.6% in assay [1]; 6.47% (active) in assay [2]; 92.8% in assay [3]; 93.4% in assay [4]; 81% in assay [5]; 81% in assay [6]. Besides, the growth in assay [7] was 91.1%; in assay [8], 86.8%.

For `CC[C@H]1[C@@H]2C=C[C@@H]3[C@H]4C/C=C\C(=O)NCCC[C@@H]5NC(=O)/C(=C(O)/C=C/[C@@H]4C[C@@H]3[C@H]2C[C@H]1C)C5=O`, the growth is 33.7% in assay [1]; -49.2% (active) in assay [2]; -81% (active) in assay [3]; 69.2% in assay [4]; 41.3% in assay [5]; -11.8% (active) in assay [6]. Also, the growth in assay [7] was 52.8%; in assay [8], 63.8%.

Regarding `COc1ccc(Cn2cc3c(c2-c2cc(OC)c(OC)c(OC)c2)CCc2c(CO)noc2-3)cc1`, the growth in assay [1] was 64.3%; in assay [2], 0.154% (active); in assay [3] it was -27.1% (active); in assay [4], 21.4%; in assay [5] it was 19.6%; in assay [6], 7.89% (active). For the same compound, the growth in assay [7] was 26.5%; in assay [8], 16.5%.

Take `[2H]c1nc(Nc2ncc(F)c(-c3cc(F)c4nc(C)n(C(C)C)c4c3)n2)c([2H])c([2H])c1CN1CCN(CC)CC1`: the growth in assay [1] was 71.8%; in assay [2], 55.4%; in assay [3], 51.9%; in assay [4], 33.8%; in assay [5], 25.9%; in assay [6], 20.6%. Moreover, the growth in assay [7] is 64.1%; in assay [8], 31.9%.

Source of the values: PubChem BioAssay (NCI).
